{"source": "PubChem BioAssay", "key": {"[1]": {"assay": "sensitizers of A549 cells to miR-34 induction, primary screen, imaging, A549 dox-inducible miR-34, nuclei and caspase counts (AID 1347080;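 active = compounds whose cell count with miR-34 switched on is under 0.7 times the count with it off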)", "conditions": "A549 miR-34 inducible, Hoechst nuclei count, 48 h"}, "[2]": {"assay": "survival rescue of mitochondrial mutant cells in low glucose, primary screen, MELAS cybrids, Rieske KO mouse fibroblasts, CellTiter-Glo (AID 1508586;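 active = mean z-score across replicates of 1.96 or higher in either the MELAS or the Rieske mutant cell line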;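 note: z relative to plate mean and SD of compound and empty wells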)"}, "[3]": {"assay": "LFS_MB_P medulloblastoma growth inhibition, cell-based, chromothripsis tumors, cisplatin or BGB combos (AID 1671449);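 note: cells exposed for 96 hours; 0% = vehicle DMSO and 100% = killing by high DMSO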", "conditions": "LFS_MB_P medulloblastoma cells"}, "[4]": {"assay": "HDN33 neuroblastoma growth inhibition, cell-based, chromothripsis tumors, cisplatin or BGB combos (AID 1671450);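 note: cells exposed to compound for four days; 0% = vehicle DMSO and 100% = cell killing by high DMSO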", "conditions": "HDN33 neuroblastoma cells, stronger effect = higher value"}, "[5]": {"assay": "ICB984 medulloblastoma cell growth inhibition, synergistic combos for chromothripsis tumors, cisplatin or BGB combos (AID 1671451; call rule not given here;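 note: cells exposed for 96 hours before readout; 0% = vehicle DMSO and 100% = killing by high DMSO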)", "conditions": "ICB984 medulloblastoma cells, drug combinations, stronger effect = higher value"}, "[6]": {"assay": "LFS_MB_1R medulloblastoma cell growth inhibition, synergistic combos for chromothripsis tumors, cisplatin or BGB combos (AID 1671452);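 note: cells exposed for 96 hours before readout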", "conditions": "LFS_MB_1R medulloblastoma cells, stronger effect = higher value"}, "[7]": {"assay": "HTB85 osteosarcoma cell growth inhibition, synergistic combos for chromothripsis tumors, BGB or cisplatin IC20 combos (AID 1671453);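 note: cells exposed for 96 hours before readout; 0% = vehicle DMSO and 100% = high DMSO killing control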", "conditions": "HTB85 osteosarcoma cells, drug combinations, stronger effect = higher value"}, "[8]": {"assay": "CRL2098 osteosarcoma cell growth inhibition, synergistic combos for chromothripsis tumors, BGB or cisplatin IC20 combos (AID 1671454);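 note: cells exposed for 96 h before readout; 0% = vehicle DMSO and 100% = killing by high DMSO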", "conditions": "CRL2098 osteosarcoma cells, drug combinations, stronger effect = higher value"}, "[9]": {"assay": "HD-MB03 medulloblastoma cell growth inhibition, synergistic combos for chromothripsis tumors, BGB or cisplatin IC20 combos (AID 1671455; in the data active = inhibition above about 83%;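 note: 0% = vehicle DMSO and 100% = high DMSO as cytotoxic control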)", "conditions": "HD-MB03 medulloblastoma cells, stronger effect = higher value"}, "[10]": {"assay": "UWB1.289 ovarian carcinoma cell growth inhibition, synergistic combos for chromothripsis tumors, BGB or cisplatin combos (AID 1671456);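 note: cells exposed to compound for four days; 0% = vehicle DMSO and 100% = killing by high DMSO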", "conditions": "UWB1.289 ovarian carcinoma cells, stronger effect = higher value"}, "[11]": {"assay": "LFS_MB_2R medulloblastoma cell growth inhibition, synergistic combos for chromothripsis tumors, cisplatin combos (AID 1671457);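 note: cells exposed to compound for four days before readout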", "conditions": "LFS_MB_2R medulloblastoma cells, stronger effect = higher value"}, "[12]": {"assay": "MDA-MB-436 breast carcinoma cell growth inhibition, synergistic combos for chromothripsis tumors, BGB or cisplatin combos (AID 1671458; call rule not given here;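 note: cells exposed for 96 hours; 0% = vehicle DMSO and 100% = killing by high DMSO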)", "conditions": "MDA-MB-436 breast carcinoma growth inhibition, drug combinations, stronger effect = higher value"}, "[13]": {"assay": "UWB1.289_BRCA1 ovarian cancer growth, cell-based, BGB or cisplatin combinations (AID 1671459)", "conditions": "UWB1.289 BRCA1 ovarian carcinoma, drug combinations, stronger effect = higher value"}, "[14]": {"assay": "human astrocyte viability loss, single and combined drugs, cytotoxicity control for chromothriptic childhood tumor combination screen, cell-based, BGB or cisplatin IC20 combos (AID 1671460);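 note: cells exposed to compounds for 96 hours before viability readout; 0% = vehicle and 100% = killing control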", "conditions": "Human astrocytes, drug combinations, stronger effect = higher value"}, "[15]": {"assay": "growth inhibition of BT084 medulloblastoma cells, cell-based, ICGC_MB145, cisplatin and BGB IC40 combos (AID 1671461);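 note: cells exposed to drugs for 96 hours; 0% = vehicle DMSO and 100% = high DMSO full killing control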", "conditions": "drug combinations, stronger effect = higher value"}, "[16]": {"assay": "growth inhibition of RCMB18 medulloblastoma cells, cell-based, cisplatin and BGB IC40 combos (AID 1671462);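 note: cells exposed to compound for four days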", "conditions": "stronger effect = higher value"}, "[17]": {"assay": "growth inhibition of CRL1545 osteosarcoma cells, cell-based, cisplatin and BGB IC20 combos (AID 1671464);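 note: cells exposed to compound for 96 hours before readout; 0% = vehicle DMSO and 100% = high DMSO killing control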", "conditions": "stronger effect = higher value"}, "[18]": {"conditions": "measured here: combination with BGB IC40, at 0.05 µM"}, "[19]": {"conditions": "measured here: with BGB IC20 combination, at 0.5 µM"}, "[20]": {"conditions": "measured here: with cisplatin IC20 combination, at 0.5 µM"}, "[21]": {"conditions": "measured here: combination with cisplatin, at 0.5 µM"}, "[22]": {"conditions": "measured here: combination with cisplatin, at 5 µM"}}, "note": "“And” between values parts separate entries of the source, which are not always exact repeats. Equal entries are not always repeated. The source made the active and inactive calls. Cut-off read from the data, not from the text of the source, unless noted: active = inhibition above about 80%; inactive = the rest."}
{"smiles": "CC(Oc1cc(-c2cnn(C3CCNCC3)c2)cnc1N)c1c(Cl)ccc(F)c1Cl", "note": "(centres undefined)", "values": [{"measurement": "fold change", "setting": "[1]; stronger effect = lower value, cell number ratio, induced over uninduced", "result": "0.89 (inactive) and 0.888 (inactive)"}, {"measurement": "fold change", "setting": "[1]; measured here: relative caspase fold change +Dox/-Dox", "result": "0.695 and 1.44"}, {"measurement": "cell count", "setting": "[1]; measured here: total cells with miR-34 induction, stronger effect = lower value", "result": "6060 and 1510"}, {"measurement": "cell count", "setting": "[1]; measured here: total cells without miR-34 induction", "result": "6810 and 1700"}, {"measurement": "z-score", "setting": "[2]; MELAS cybrid survival, CellTiter-Glo 48 h, stronger effect = higher value", "result": "-0.618 (inactive) and 0.388 (inactive)"}, {"measurement": "z-score", "setting": "[2]; Rieske KO mouse fibroblast survival, CellTiter-Glo 72 h", "result": "-0.613 and -1.18"}, {"measurement": "inhibition", "setting": "[3]; at 0.5 µM, stronger effect = higher value", "result": "-14.5% (inactive)"}, {"measurement": "inhibition", "setting": "[3]; measured here: combination with BGB IC20, at 0.005 µM", "result": -15.8, "unit": "%"}, {"measurement": "inhibition", "setting": "[3]; measured here: combination with BGB IC40, at 0.005 µM", "result": -3.96, "unit": "%"}, {"measurement": "inhibition", "setting": "[3]; [18]", "result": -10.8, "unit": "%"}, {"measurement": "inhibition", "setting": "[3]; measured here: combination with cisplatin, at 0.5 µM, stronger effect = higher value", "result": -18.2, "unit": "%"}, {"measurement": "inhibition", "setting": "[3]; measured here: combination with cisplatin, at 5 µM, stronger effect = higher value", "result": -60.7, "unit": "%"}, {"measurement": "inhibition", "setting": "[4]; BGB combo, at 5 µM", "result": 54.9, "unit": "%"}, {"measurement": "inhibition", "setting": "[4]; at 0.5 µM", "result": "3.71% (inactive)"}, {"measurement": "inhibition", "setting": "[4]; cisplatin combo, at 5 µM", "result": 68.7, "unit": "%"}, {"measurement": "inhibition", "setting": "[4]; [19]", "result": -2.84, "unit": "%"}, {"measurement": "inhibition", "setting": "[4]; [20]", "result": 14.2, "unit": "%"}, {"measurement": "inhibition", "setting": "[4]; single agent, at 5 µM", "result": 74.1, "unit": "%"}, {"measurement": "inhibition", "setting": "[5]; BGB IC20 combo, at 0.005 µM", "result": 9.17, "unit": "%"}, {"measurement": "inhibition", "setting": "[5]; BGB IC40 combo, at 0.005 µM", "result": -17.8, "unit": "%"}, {"measurement": "inhibition", "setting": "[5]; BGB IC40 combo, at 0.05 µM", "result": 44.6, "unit": "%"}, {"measurement": "inhibition", "setting": "[5]; at 0.5 µM", "result": "-13.1% (inactive)"}, {"measurement": "inhibition", "setting": "[5]; cisplatin combo, at 0.05 µM", "result": 42.6, "unit": "%"}, {"measurement": "inhibition", "setting": "[5]; cisplatin combo, at 0.5 µM", "result": -13.5, "unit": "%"}, {"measurement": "inhibition", "setting": "[5]; cisplatin combo, at 5 µM", "result": -41.4, "unit": "%"}, {"measurement": "inhibition", "setting": "[5]; measured here: 5 uM single agent, at 5 µM", "result": -10.6, "unit": "%"}, {"measurement": "inhibition", "setting": "[6]; at 0.5 µM", "result": "-9.48% (inactive)"}, {"measurement": "inhibition", "setting": "[6]; [18]", "result": 5.36, "unit": "%"}, {"measurement": "inhibition", "setting": "[6]; [21]", "result": -34, "unit": "%"}, {"measurement": "inhibition", "setting": "[6]; [22]", "result": 26.2, "unit": "%"}, {"measurement": "inhibition", "setting": "[7]; at 0.5 µM", "result": "2.72% (inactive)"}, {"measurement": "inhibition", "setting": "[7]; measured here: with BGB IC20, at 0.5 µM", "result": 0.991, "unit": "%"}, {"measurement": "inhibition", "setting": "[7]; measured here: with BGB IC20, at 5 µM", "result": 44.7, "unit": "%"}, {"measurement": "inhibition", "setting": "[7]; measured here: with cisplatin IC20, at 0.5 µM", "result": 4.34, "unit": "%"}, {"measurement": "inhibition", "setting": "[7]; measured here: with cisplatin IC20, at 5 µM", "result": 12.6, "unit": "%"}, {"measurement": "inhibition", "setting": "[7]; single agent, at 5 µM", "result": 47.7, "unit": "%"}, {"measurement": "inhibition", "setting": "[8]; at 0.5 µM", "result": "-32.5% (inactive)"}, {"measurement": "inhibition", "setting": "[8]; measured here: combination with BGB at IC20, at 0.5 µM", "result": -20.2, "unit": "%"}, {"measurement": "inhibition", "setting": "[8]; measured here: combination with cisplatin at IC20, at 0.5 µM", "result": -64.1, "unit": "%"}, {"measurement": "inhibition", "setting": "[9]; at 0.5 µM", "result": "3.43% (inactive)"}, {"measurement": "inhibition", "setting": "[9]; measured here: combo with BGB at IC20, at 0.5 µM", "result": -2.99, "unit": "%"}, {"measurement": "inhibition", "setting": "[9]; measured here: combo with cisplatin at IC20, at 0.5 µM", "result": 13.3, "unit": "%"}, {"measurement": "inhibition", "setting": "[10]; at 0.5 µM", "result": "11.5% (inactive)"}, {"measurement": "inhibition", "setting": "[10]; measured here: inhibition with BGB combination, at 0.05 µM", "result": 17.9, "unit": "%"}, {"measurement": "inhibition", "setting": "[10]; measured here: inhibition with cisplatin combination, at 0.05 µM", "result": 12.8, "unit": "%"}, {"measurement": "inhibition", "setting": "[11]; at 0.5 µM", "result": "-6.87% (inactive)"}, {"measurement": "inhibition", "setting": "[11]; [21]", "result": -10.6, "unit": "%"}, {"measurement": "inhibition", "setting": "[11]; [22]", "result": 26.8, "unit": "%"}, {"measurement": "inhibition", "setting": "[12]; at 0.5 µM", "result": "2.15% (inactive)"}, {"measurement": "inhibition", "setting": "[12]; measured here: BGB combination, at 0.5 µM", "result": 0.074, "unit": "%"}, {"measurement": "inhibition", "setting": "[12]; measured here: BGB combination, at 5 µM", "result": 18.2, "unit": "%"}, {"measurement": "inhibition", "setting": "[12]; measured here: cisplatin combination, at 0.5 µM", "result": 3.61, "unit": "%"}, {"measurement": "inhibition", "setting": "[12]; measured here: cisplatin combination, at 5 µM", "result": 29.4, "unit": "%"}, {"measurement": "inhibition", "setting": "[13]; BGB combination, concentration series, at 5 µM", "result": 53.7, "unit": "%"}, {"measurement": "inhibition", "setting": "[13]; at 0.5 µM", "result": "8.71% (inactive)"}, {"measurement": "inhibition", "setting": "[13]; cisplatin combination, concentration series, at 5 µM", "result": 38.8, "unit": "%"}, {"measurement": "inhibition", "setting": "[14]; at 0.5 µM", "result": "-2.23% (inactive)"}, {"measurement": "inhibition", "setting": "[14]; measured here: combo with BGB IC20, at 0.5 µM", "result": -5.88, "unit": "%"}, {"measurement": "inhibition", "setting": "[14]; measured here: combo with cisplatin IC20, at 0.5 µM", "result": -4.28, "unit": "%"}, {"measurement": "inhibition", "setting": "[15]; at 0.5 µM", "result": "5.1% (inactive)"}, {"measurement": "inhibition", "setting": "[15]; cisplatin combination, at 0.5 µM", "result": -5.89, "unit": "%"}, {"measurement": "inhibition", "setting": "[15]; cisplatin combination, at 5 µM", "result": 96.5, "unit": "%"}, {"measurement": "inhibition", "setting": "[15]; measured here: BGB IC40 combination 0.05 uM, at 0.05 µM", "result": -35.9, "unit": "%"}, {"measurement": "inhibition", "setting": "[15]; single agent, at 5 µM", "result": 55.8, "unit": "%"}, {"measurement": "inhibition", "setting": "[16]; at 0.5 µM", "result": "16.2% (inactive)"}, {"measurement": "inhibition", "setting": "[16]; cisplatin combo, at 5 µM", "result": 34.5, "unit": "%"}, {"measurement": "inhibition", "setting": "[16]; measured here: BGB IC40 combination, at 0.05 µM", "result": 5.63, "unit": "%"}, {"measurement": "inhibition", "setting": "[16]; [21]", "result": 33, "unit": "%"}, {"measurement": "inhibition", "setting": "[16]; single agent, at 5 µM", "result": 51.6, "unit": "%"}, {"measurement": "inhibition", "setting": "[17]; at 0.5 µM", "result": "-10% (inactive)"}, {"measurement": "inhibition", "setting": "[17]; [19]", "result": -14.1, "unit": "%"}, {"measurement": "inhibition", "setting": "[17]; [20]", "result": -9.79, "unit": "%"}, {"measurement": "inhibition", "setting": "[17]; single agent, at 0.05 µM", "result": 7.84, "unit": "%"}, {"measurement": "inhibition", "setting": "[17]; single agent, at 5 µM", "result": 64, "unit": "%"}]}
